Drawing on PubChem BioAssay AID1259341 (Broad Institute, 2017), this text covers activity change, negative = inhibition for 36 molecules.

Each structure is given as a SMILES string. Values without a mark were called inactive. The source made the active and inactive calls.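 The calls were made as follows: active = activity change under -35% in any replicate well, with more than 20 beads read in that well; inactive = the rest.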

Sequence of Caspase recruitment domain-containing protein 9 (Homo sapiens) + E3 ubiquitin-protein ligase TRIM62 (Homo sapiens) (Q9BVG3 whole entry, looked up, the tested form may be a part): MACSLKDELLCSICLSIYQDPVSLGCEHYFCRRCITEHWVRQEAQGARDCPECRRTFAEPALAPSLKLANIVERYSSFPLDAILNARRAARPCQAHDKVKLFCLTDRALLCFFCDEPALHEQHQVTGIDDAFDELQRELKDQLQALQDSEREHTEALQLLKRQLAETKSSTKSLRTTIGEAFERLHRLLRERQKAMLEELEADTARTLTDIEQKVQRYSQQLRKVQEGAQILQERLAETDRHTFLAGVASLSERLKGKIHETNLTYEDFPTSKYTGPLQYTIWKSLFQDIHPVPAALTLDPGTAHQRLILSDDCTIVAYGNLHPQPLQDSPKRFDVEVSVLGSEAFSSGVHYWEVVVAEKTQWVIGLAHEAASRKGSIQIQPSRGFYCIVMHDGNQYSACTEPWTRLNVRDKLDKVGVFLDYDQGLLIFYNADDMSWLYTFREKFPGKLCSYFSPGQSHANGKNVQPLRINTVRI
Sequence of Caspase recruitment domain-containing protein 9 (Homo sapiens) + E3 ubiquitin-protein ligase TRIM62 (Homo sapiens) (Q9H257 whole entry, looked up, the tested form may be a part): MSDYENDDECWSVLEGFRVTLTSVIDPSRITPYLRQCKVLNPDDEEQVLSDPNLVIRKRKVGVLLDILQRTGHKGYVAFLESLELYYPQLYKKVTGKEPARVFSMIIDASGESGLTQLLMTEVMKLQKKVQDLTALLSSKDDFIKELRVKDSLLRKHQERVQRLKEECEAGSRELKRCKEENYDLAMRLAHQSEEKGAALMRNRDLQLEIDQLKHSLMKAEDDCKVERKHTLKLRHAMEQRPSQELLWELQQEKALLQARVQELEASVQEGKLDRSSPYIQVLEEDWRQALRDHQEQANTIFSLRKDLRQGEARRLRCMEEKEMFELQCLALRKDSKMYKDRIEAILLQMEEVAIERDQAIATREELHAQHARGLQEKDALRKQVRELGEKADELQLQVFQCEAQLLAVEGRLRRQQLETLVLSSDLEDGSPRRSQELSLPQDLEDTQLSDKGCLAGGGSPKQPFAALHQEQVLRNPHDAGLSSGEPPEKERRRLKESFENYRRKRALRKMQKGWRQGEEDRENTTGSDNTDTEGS

The assay addresses Caspase recruitment domain-containing protein 9 (Homo sapiens) + E3 ubiquitin-protein ligase TRIM62 (Homo sapiens) (UniProt Q9H257+Q9BVG3). The experiment in a line: disruptors of CARD9-TRIM62 binding, primary screen, cell lysate, HEK293FT lysates, Luminex bead ELISA (AID 1259341).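 Also: PE anti-Flag signal of Flag-CARD9 captured by myc-TRIM62 beads.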 Conditions: PE fluorescence, active compounds read low, concentration not given here. In general terms: An ELISA detects its analyte on a solid surface through an enzyme-linked reagent.
`O=C(NC(Sc1ncccn1)C(=O)c1ccccc1)c1ccccc1` (stereo unspecified): the activity change, negative = inhibition was 2.47%. For the molecule `Cc1ccc(N2C(=O)c3ccccc3C2C(=O)c2ccc(O)cc2O)cc1` (stereo unspecified), the activity change, negative = inhibition is 12.1%. As for `O=C(Nc1cccc2nsnc12)c1ccc(-c2cccc(Cl)c2)o1`, the activity change, negative = inhibition was 11.7%. The figure for `CC1Cc2ccccc2N1CC(=O)NC(=O)NC(C)(C)C` (stereo unspecified) is 2.18%; for `O=C(CCCN1C(=O)NC2(CCCC2)C1=O)Nc1ccc(F)cc1` it is 23.8%. For `O=C(Nc1nncs1)c1cc(-c2ccco2)nc2ccccc12`, the activity change, negative = inhibition is -5.26%.

Consider `O=C(Nc1ccc2oc(-c3ccncc3)nc2c1)c1ccc2c(c1)OCCO2`, for which the activity change, negative = inhibition is -1.89%. The figure for `COCC(=O)n1nc(-c2ccco2)nc1NCc1cccs1` is -2.31%; for `COc1ccc(S(=O)(=O)N2CCN(C(=O)c3cc4c(s3)CCC4)CC2)cc1` it is 0.552%; for `O=C(CN1CCN(c2ccccc2O)CC1)NC(=O)NC1CCCC1` it is 2.28%.

For `Cn1cccc1CNCCCSc1ncccn1`, the activity change, negative = inhibition was 1.41%. Take `COCC(=O)N1CCCC2(CCN(CCN3CCCC3)C2=O)C1` (stereo unspecified): the activity change, negative = inhibition was -5.85%. Turning to `C[C@H](CO)N1C[C@H](C)[C@@H](CN(C)C(=O)C2CCCCC2)OCCCC[C@H](C)Oc2ccc(NS(=O)(=O)c3cn(C)cn3)cc2C1=O`, the activity change, negative = inhibition was -7.17%. Regarding `C[C@H](CO)N1C[C@H](C)[C@@H](CN(C)C(=O)C2CCCCC2)OCCCC[C@H](C)Oc2ccc(NS(=O)(=O)c3ccc(F)cc3)cc2C1=O`, the activity change, negative = inhibition was 9.27%. Consider `O=C(Nc1nc(-c2ccco2)c(-c2ccco2)s1)c1ccc(F)cc1F`, for which the activity change, negative = inhibition was 6.3%. The figure for `Nc1ccc(-c2cccc(CN3CCCC3)c2)cc1` is -3.56%; for `O=C1CS/C(=N\N=C\c2ccco2)N1c1ccccc1` it is -3.42%. Then `NC(=O)C1(N2CCCCC2)CCN(c2ncc(NC(=O)c3ccc(Cl)cc3)cc2C(=O)O)CC1`, with -54.5% (active); and `COc1ccc(CNC(=O)c2nc(Nc3ccc(C)cc3)c3ccccc3n2)cc1`, with -5.2%. For `O=C(Nc1nc(-c2ccco2)c(-c2ccco2)s1)C1CCC1`, the activity change, negative = inhibition was -9.96%. As to `O=C(Nc1nccs1)c1cc(-c2ccco2)nc2ccccc12`, the activity change, negative = inhibition was -0.894%. Take `Cc1ccc(-c2nc(C)sc2CC(=O)NCc2ccco2)cc1`: the activity change, negative = inhibition is -1.34%.

Turning to `Cc1cc(C)c2c(N)c(C(=O)Nc3cccc4ccccc34)sc2n1`, the activity change, negative = inhibition is -1.34%. Turning to `COCCC(=O)N1CCCC2(CCN(CCN3CCCC3)C2=O)C1` (stereo unspecified), the activity change, negative = inhibition was -7.49%. Then `C[C@H](CO)N1C[C@H](C)[C@H](CN(C)C(=O)C2CCCCC2)OCCCC[C@H](C)Oc2ccc(NS(=O)(=O)c3cccs3)cc2C1=O`, with 6.16%; and `CN(c1ccccc1C(=O)NCc1ccco1)S(C)(=O)=O`, with -3.12%. As to `C[C@H](CO)N1C[C@H](C)[C@@H](CN(C)C(=O)C2CCCCC2)OCCCC[C@H](C)Oc2ccc(NS(C)(=O)=O)cc2C1=O`, the activity change, negative = inhibition is 9.86%.

Regarding `O=C(Nc1ccc(OCC(=O)N2CCOCC2)cc1)c1cncc(Br)c1`, the activity change, negative = inhibition is -1.75%.

With `O=[N+]([O-])c1ccc2nn(Cc3ccccc3)cc2c1`, the activity change, negative = inhibition was 16.2%. Take `CC(CCc1ccco1)N(C)S(=O)(=O)c1ccc2[nH]c(=O)ccc2c1` (stereo unspecified): the activity change, negative = inhibition is 3.38%. The figure for `C[C@H](CO)N1C[C@H](C)[C@@H](CN(C)C(=O)C2CCCCC2)OCCCC[C@H](C)Oc2ccc(NS(=O)(=O)c3ccccc3)cc2C1=O` is 6.21%; for `Cc1cnc(C)c(N2CCN(C(=O)[C@H]3CC[C@@H](N)C3)CC2)n1` it is 2.01%.

Take `Cc1oc(CSCc2cc(C(=O)O)c(C)o2)cc1C(=O)O`: the activity change, negative = inhibition is 1.21%. Turning to `C=CC(=O)N1CCCC2(CCN(CCN3CCCC3)C2=O)C1` (stereo unspecified), the activity change, negative = inhibition was -70.2% (active). `O=C(O)c1ccccc1SC1CC(=O)N(Cc2ccccc2)C1=O` (stereo unspecified): the activity change, negative = inhibition was 6.92%. Turning to `Cc1ccc(C)n1NC(=O)c1ccccc1O`, the activity change, negative = inhibition was 1.19%.
